This note sets out measurements from PubChem BioAssay AID696 (Sanford-Burnham Center for Chemical Genomics, 2007).

The whole screen tested about 96,000 compounds, of which about 1,200 (1.2%) were called active. This is one part of a sample in which actives are shown more often than they occur. Rule as the data show it: active = activation fold above about 2; inactive = the rest.

Sequence of Alkaline phosphatase, placental type (Homo sapiens) (P05187 whole entry, looked up): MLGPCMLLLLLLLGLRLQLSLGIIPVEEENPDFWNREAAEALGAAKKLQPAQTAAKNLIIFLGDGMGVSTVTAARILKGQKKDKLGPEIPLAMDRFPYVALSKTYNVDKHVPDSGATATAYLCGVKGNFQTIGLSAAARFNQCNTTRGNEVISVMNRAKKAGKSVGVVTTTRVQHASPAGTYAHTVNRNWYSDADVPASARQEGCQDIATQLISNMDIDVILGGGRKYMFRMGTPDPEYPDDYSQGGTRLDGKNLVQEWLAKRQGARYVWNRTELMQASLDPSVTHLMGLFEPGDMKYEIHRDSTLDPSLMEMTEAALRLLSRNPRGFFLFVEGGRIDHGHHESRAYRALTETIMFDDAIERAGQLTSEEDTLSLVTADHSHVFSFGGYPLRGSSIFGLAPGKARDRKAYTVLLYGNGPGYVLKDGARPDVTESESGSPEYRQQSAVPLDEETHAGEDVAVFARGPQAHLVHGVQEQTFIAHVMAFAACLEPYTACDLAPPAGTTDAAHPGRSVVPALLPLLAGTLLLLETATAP

The test concerns the target Alkaline phosphatase, placental type (Homo sapiens) (UniProt P05187). The test is described as follows: activation of human placental alkaline phosphatase – biochemical, luminescence, HTS (AID 696). Conditions: purified PLAP enzyme, luminescent substrate read-out; at 20 µM; hits give high values.
As to `Cc1ccc(C(C(=O)NC2CCCC2)N(Cc2ccco2)C(=O)CCC(=O)Nc2ccccn2)cc1` (centres undefined), the activation fold was 1.7 (inactive).

`CCOC(=O)CSc1nnc(CNC(=O)Cc2ccccc2)n1-c1ccccc1OC`: the activation fold was 1 (inactive).

For the compound `O=C(COC(=O)c1n[nH]c2ccccc12)NCc1ccccc1`, the activation fold is 2.2 (active).

As to `Cc1ccc(C(=O)Nc2c(C#N)c(C)c(C)n2Cc2ccccc2)cc1`, the activation fold is 0.9 (inactive).

Turning to `COc1ccc(CNC(=O)CCn2cccc2)cc1`, the activation fold was 1 (inactive).

In the case of `CN(C(=O)CSc1nnc(N)s1)c1c(N)n(Cc2ccccc2)c(=O)[nH]c1=O`, the activation fold is 1.1 (inactive).

With `COc1ccc(CCNc2ncnc3nc[nH]c23)cc1OC`, the activation fold is 1.8 (inactive).

As for `CCNC(=S)NNC(=O)Cc1ccccc1`, the activation fold was 1.3 (inactive).

As to `Cc1cc(C(=O)NCCCc2ccccc2)no1`, the activation fold is 0.9 (inactive).

As for `CCCCCCNCCn1cnc2c(N)ncnc21`, the activation fold was 0.9 (inactive).

As to `CN(C)Cc1ccccc1C1(O)c2ccccc2CSc2ccccc21` (centres undefined), the activation fold was 1.1 (inactive).

For `O=C(O)c1cnn2c(C(F)(F)F)cc(-c3ccccc3)nc12`, the activation fold was 0.9 (inactive).

On to `CCOC(=O)N1CCN(C(c2cccnc2)c2ccc3cccnc3c2O)CC1` (centres undefined), for which the activation fold was 2.2 (active).

For the compound `COC(=O)CSc1snnc1-c1ccc(Cl)c(Cl)c1`, the activation fold was 1 (inactive).

For the compound `Cn1c(Cc2cccc3ccccc23)nnc1SCC(=O)N1CCN(c2cccc(Cl)c2)CC1`, the activation fold is 1.5 (inactive).

In the case of `COc1ccc(C(C#N)N2N=C(C)CC2(C)C)cc1` (centres undefined), the activation fold is 0.9 (inactive).

Regarding `Cn1c(N)c(C(=O)COC(=O)C23CC4CC(CC(C4)C2)C3)c(=O)n(C)c1=O`, the activation fold is 1.9 (inactive).

Take `COc1ccc(NC(C)=O)cc1NC(=O)CN1CCN(c2ccccn2)CC1`: the activation fold is 1 (inactive).

For the compound `COCCCNCC(=O)Nc1sc(C)c(C)c1C(=O)OC`, the activation fold was 2.2 (active).

Consider `CC(C)(O)C(=O)NN(C(=O)c1ccccc1)c1cccc(Br)c1`, for which the activation fold is 0.9 (inactive).

For the compound `CCN(C(=O)CSc1ncn[nH]1)c1cccc2ccccc12`, the activation fold is 2.3 (active).

On to `Cc1cccc(C)c1NC(=O)CSc1nnc(-c2ccccc2)n1Cc1ccc2c(c1)OCO2`, for which the activation fold is 1.4 (inactive).

In the case of `CCc1ccc(N(CC)c2ncnc3nc[nH]c23)cc1`, the activation fold was 2 (active).

Turning to `O=C(OCC(=O)c1cccs1)C1=COCCO1`, the activation fold was 0.9 (inactive).

Take `CN(C)C(CNC(=O)CCCOc1ccccc1)c1ccco1` (centres undefined): the activation fold is 2 (active).

Turning to `O=C(COc1ccc(Br)cc1F)NC1CCN(Cc2ccccc2)CC1`, the activation fold was 1.7 (inactive).

Turning to `CCCN1CCN(CCCNC(=O)CN2C(=O)COc3ccccc32)CC1`, the activation fold was 1.2 (inactive).

As for `CCOc1nnc(C)c2c(C)n(-c3cccc(Cl)c3)nc12`, the activation fold is 2.1 (active).

In the case of `CC/C(C)=N/Nc1nc2sc3c(c2c(=O)[nH]1)CC(C)(C)OC3`, the activation fold was 1.1 (inactive).

Consider `Cc1occc1C(=O)Nc1nnc(C2CCCCC2)s1`, for which the activation fold was 1 (inactive).

Turning to `COc1ccccc1-c1n[nH]c2c1[C@H](C)CC[C@H]2C(C)C`, the activation fold was 1.4 (inactive).

In the case of `CCOc1cc(N2CCOCC2)c(OCC)cc1NC(=O)COc1cccc2cccnc12`, the activation fold is 1.4 (inactive).

In the case of `Nc1nc(SCc2ccccc2Cl)n[nH]1`, the activation fold was 1.5 (inactive).

As to `Cc1ccc(C(c2sc3nc(C)nn3c2O)N2CCN(c3ccc(F)cc3)CC2)cc1` (centres undefined), the activation fold was 1.7 (inactive).

As for `CC(NC(=O)c1ccco1)C(=O)Nc1nc(-c2ccccn2)cs1` (centres undefined), the activation fold was 2.4 (active).

Take `CCOC(=O)c1[nH]cnc1C(=O)NC1CCCCC1`: the activation fold was 2.2 (active).

Turning to `CCCOc1ccc(C2NC(=O)NC(c3ccccc3)=C2C(C)=O)cc1OCC` (centres undefined), the activation fold is 0.9 (inactive).

`NC(=O)C1(N2CCCCC2)CCN(C(=S)Nc2ccc(Cl)cc2)CC1`: the activation fold was 0.9 (inactive).

Turning to `Cc1cccc(N2CCN(S(=O)(=O)c3ccc4[nH]c(=O)c(=O)[nH]c4c3)CC2C)c1` (centres undefined), the activation fold was 2.2 (active).

With `COC(=O)c1ccc(C(=O)Nc2cc(Cl)ccc2Cl)cc1NC(=O)c1ccccc1C`, the activation fold is 1 (inactive).

On to `S=C(NCc1cccs1)Nc1ccc(Cl)cc1`, for which the activation fold was 0.9 (inactive).

`COCCn1c(C)cc(C2=NNC(=Nc3ccc(F)cc3)SC2)c1C`: the activation fold is 1.2 (inactive).

For `COc1ccc(C(=O)CSc2n[nH]c(N)n2)cc1`, the activation fold is 1.5 (inactive).

Regarding `CCOc1ccc2nc(NCCNS(=O)(=O)c3ccccc3)c(C#N)cc2c1`, the activation fold was 1 (inactive).

Consider `COc1ccc(C(=O)NC(=S)Nc2ccccc2N2CCN(S(C)(=O)=O)CC2)cc1OC`, for which the activation fold is 1 (inactive).

As for `COc1ccc(Cl)cc1C(=O)NCc1cn(C)nc1C`, the activation fold is 1.1 (inactive).

Regarding `Cc1ccc(-n2nc3ccc(NC(=O)/C=C/c4ccco4)cc3n2)cc1C`, the activation fold was 0.9 (inactive).

`O=C(/C=C\NCC(=O)c1ccccc1)c1ccccc1`: the activation fold is 0.9 (inactive).

`Cc1cccc(N2C(=O)C3C(c4ccccc4)OC4(C(=O)c5ccccc5C4=O)C3C2=O)c1` (centres undefined): the activation fold is 1.2 (inactive).

In the case of `CC(OC(=O)CN1C(=O)C2CCCCC2C1=O)C(=O)Nc1ncc(Cl)cc1Cl` (centres undefined), the activation fold was 0.9 (inactive).

Take `O=C(Nc1nnc(SCc2ccc(Cl)cc2Cl)s1)C1COc2ccccc2O1` (centres undefined): the activation fold is 1.1 (inactive).

In the case of `COc1ccccc1NC1=NC2(CCCC2)N=C(N)N1`, the activation fold is 0.8 (inactive).

With `CCC(=O)Nc1ccc(C(=O)Nc2cc(C)on2)cc1`, the activation fold was 0.9 (inactive).

For `Cc1[nH]n(-c2cccc(Cl)c2)c(=O)c1/C=N/n1c(C)nc2ccccc2c1=O`, the activation fold is 2.1 (active).

Regarding `COc1ccc(C(=O)c2c(C)oc3cc([N+](=O)[O-])c(O)c([N+](=O)[O-])c23)cc1`, the activation fold was 0.9 (inactive).

`Cc1nn(C)cc1/C=C1\CCC/C(=C\c2cn(C)nc2C)C1=O`: the activation fold was 1.8 (inactive).

For `O=C1C=C(c2ccc(Cl)cc2)C(=O)N1Nc1ccccc1`, the activation fold was 0.9 (inactive).

For the compound `COc1ccc(C(=O)NNC(=O)c2cnccn2)cc1[N+](=O)[O-]`, the activation fold is 2.8 (active).

Consider `O=C(c1cccs1)N1CCN(Cc2ccc3c(c2)OCO3)CC1`, for which the activation fold was 1.2 (inactive).

For the compound `CSc1nc(-c2ccco2)nn1C(=O)CCc1ccccc1`, the activation fold was 1.1 (inactive).

Consider `COC(=O)c1ccccc1NC(=O)CN(Cc1ccc(Cl)cc1)S(C)(=O)=O`, for which the activation fold is 1.5 (inactive).

For `CCCc1nnc(NC(=O)CN2C(=O)c3ccccc3S2(=O)=O)s1`, the activation fold was 2.2 (active).

With `CCCCNC(=O)C(=O)c1ccccc1NC(C)=O`, the activation fold is 0.9 (inactive).

As for `CC(C)NS(=O)(=O)c1ccc(OCC(=O)Nc2ccc3c(c2)OCCO3)cc1`, the activation fold is 0.7 (inactive).

With `O=C(Nc1ccc2ccccc2c1)Nc1ccc2snnc2c1`, the activation fold is 0.9 (inactive).

Consider `CNC(=O)CN1C(=O)c2ccccc2S1(=O)=O`, for which the activation fold was 0.9 (inactive).

As for `COc1ccc(NC(C)=O)cc1NC(=O)CN1CCN(C2c3ccccc3-c3ccccc32)CC1`, the activation fold was 2.8 (active).

For `O=C(CCCOc1ccccc1)NCc1ccco1`, the activation fold is 1.1 (inactive).

Regarding `CN1/C(=c2/s/c(=C3/C(=O)N(c4ccccc4)NC3=Nc3ccccc3)n(C)c2=O)C(C)(C)c2ccccc21`, the activation fold is 0.7 (inactive).

For the compound `COC(=O)c1[nH]c2ccc(Br)cc2c1NC(=O)Oc1ccccc1`, the activation fold is 1.1 (inactive).

Consider `O=C1c2ccccc2C(=O)N1CC1c2ccccc2CCN1S(=O)(=O)c1ccccc1` (centres undefined), for which the activation fold was 1.2 (inactive).

In the case of `O=C(NCCC1=CCCCC1)C1CCN(Cc2cnn(-c3ccccc3)c2-n2cccc2)CC1`, the activation fold is 2.3 (active).

As to `COc1ccccc1NC(=O)c1ccc2nc(N3C(=O)CCC3=O)sc2c1`, the activation fold was 1.1 (inactive).

As for `Cc1occc1C(=O)NNC(=S)NCC(C)C`, the activation fold was 2.3 (active).

In the case of `Cc1cc(C(F)(F)F)n2ncc(-c3ccccc3)c2n1`, the activation fold is 0.9 (inactive).

For `CCCCNC(=S)NNC(=O)c1cc(C)on1`, the activation fold was 2 (active).

As to `CC(=O)Nc1ccc(NC(=O)CSCc2cnn(-c3ccccc3)c2-n2cccc2)cc1`, the activation fold was 1.3 (inactive).

`O=C(NCCCCCCCCCNC(=O)C(F)(F)F)C(F)(F)F`: the activation fold is 0.9 (inactive).

Turning to `COc1ccc([N+](=O)[O-])cc1N(CC(O)Cn1nnc2ccccc21)S(=O)(=O)c1ccc(C)cc1` (centres undefined), the activation fold was 1.4 (inactive).

On to `CN1/C(=C\C(=O)c2oc3ccccc3c2N)C(C)(C)c2ccccc21`, for which the activation fold is 1 (inactive).

In the case of `O=C(Nc1ccc2c(c1)OCCO2)c1ccc(Cl)c(S(=O)(=O)N2CCCCC2)c1`, the activation fold is 1.7 (inactive).

Take `CCOc1ccccc1NC(=O)Nc1cc(OC)ccc1OC`: the activation fold was 0.8 (inactive).

Consider `C=CCn1c(SCc2c(C)noc2C)nc2sc3c(c2c1=O)CCC(C)C3` (centres undefined), for which the activation fold is 1.4 (inactive).

`CC(=O)c1sc(NC(=O)c2ccc(C)cc2)nc1C`: the activation fold was 1.2 (inactive).

Turning to `O=C(COc1ccc(Cl)cc1)N1CCN(S(=O)(=O)c2ccc(Cl)cc2)CC1`, the activation fold is 1.1 (inactive).

Regarding `Cn1c(SCC(=O)NC2CCCCC2)nnc1-c1cc2ccccc2o1`, the activation fold was 1.1 (inactive).

As for `Cc1ccc(S(=O)(=O)NCCSC(C)(C)C)cc1`, the activation fold is 0.9 (inactive).

For `O=C(CN1CCN(c2ccccn2)CC1)NC1CCCCC1`, the activation fold is 1.1 (inactive).

Regarding `NC(=O)c1ccsc1NC(=O)c1ccco1`, the activation fold was 1 (inactive).

On to `COc1ccc(C2SCCN2S(=O)(=O)c2ccccc2)cc1OC` (centres undefined), for which the activation fold is 1.3 (inactive).

On to `CCN(CC)S(=O)(=O)c1ccc2nc(COC(=O)c3n[nH]c4ccccc34)[nH]c2c1`, for which the activation fold is 1.8 (inactive).

Turning to `Cc1cc(C)nc(SC(C)C(=O)N/N=C/c2cccs2)n1` (centres undefined), the activation fold is 0.9 (inactive).

As to `CN1CCN(S(=O)(=O)c2ccc3[nH]cc(C(=O)O)c(=O)c3c2)CC1`, the activation fold was 1.1 (inactive).

As for `Cc1nonc1NC(=O)c1ccccc1Br`, the activation fold is 1.2 (inactive).
